Values joined by “and” are separate entries in the source; they are usually repeats but may differ in a detail not shown here. Equal entries are not always repeated. Results filed as inconclusive are left out. A number with no mark means an inactive call. Active and inactive are the calls of the source. Calls follow the shape of the dose curve; as a rule, active = well fitted inhibition curve with a large enough effect; inconclusive = small, poorly fitted or top-dose-only effect; inactive = flat fitted curve, though single readings scatter.

Ubiquitin carboxyl-terminal hydrolase 1 (Homo sapiens), sequence (O94782 whole entry, looked up): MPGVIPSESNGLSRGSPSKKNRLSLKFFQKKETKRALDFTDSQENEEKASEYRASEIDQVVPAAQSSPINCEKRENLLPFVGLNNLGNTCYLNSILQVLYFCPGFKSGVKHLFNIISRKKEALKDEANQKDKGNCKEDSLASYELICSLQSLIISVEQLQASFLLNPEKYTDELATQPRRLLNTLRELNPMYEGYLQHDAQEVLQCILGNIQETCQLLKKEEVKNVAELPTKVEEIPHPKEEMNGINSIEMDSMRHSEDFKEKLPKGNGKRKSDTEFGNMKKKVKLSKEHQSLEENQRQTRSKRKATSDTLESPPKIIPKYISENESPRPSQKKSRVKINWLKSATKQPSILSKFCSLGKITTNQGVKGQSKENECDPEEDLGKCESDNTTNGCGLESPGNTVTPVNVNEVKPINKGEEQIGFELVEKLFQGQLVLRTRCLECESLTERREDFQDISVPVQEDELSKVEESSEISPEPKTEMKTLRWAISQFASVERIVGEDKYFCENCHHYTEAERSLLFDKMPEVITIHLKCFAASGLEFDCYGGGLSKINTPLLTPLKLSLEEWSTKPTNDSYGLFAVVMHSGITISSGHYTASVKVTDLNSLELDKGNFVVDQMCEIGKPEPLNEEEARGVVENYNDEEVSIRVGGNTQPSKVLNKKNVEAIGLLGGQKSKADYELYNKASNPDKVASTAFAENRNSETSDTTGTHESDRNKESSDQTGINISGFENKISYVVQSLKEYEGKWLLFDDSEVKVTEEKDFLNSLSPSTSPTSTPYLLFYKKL

This test addresses Ubiquitin carboxyl-terminal hydrolase 1 (Homo sapiens) (UniProt O94782). Put plainly: Inhibitors of USP1/UAF1: SAR in Primary Assay. The note with it: Recombinant USP1/UAF1, Ub-Rhodamine cleavage fluorescence; series mostly up to 57.1 µM; activity change, negative = inhibition: at the top concentration. An excerpt: Deubiquitinating enzymes (DUBs) are a class of enzymes that can cleave isopeptide bond formed between the C-terminal carboxylate of ubiquitin and a lysine side-chain amino group on the target protein. Among them, ubiquitin specific proteases (USPs) constitute the largest DUB family. Human USPs are emerging as promising targets for pharmacological intervention because of their connection to a number of human diseases, including prostate, colon and breast cancer (1, 2), pediatric acute lymphoblastic leukemia (3), and familial cylindromatosis (4). The advantage of inhibiting USPs lies in the potential specificity of therapeutic intervention that can lead to better efficacy and reduce nonspecific side effects. In a collaboration between the University of Delaware and the NIH Chemical Genomics Center, a high-throughput screen assay was developed to screen for USP1/UAF1 inhibitors (5). This assay was used to test the analogs that were synthesized based on SAR around the original hit. NIH Chemical Genomics Center [NCGC] NIH Molecular Libraries Probe Centers Network [MLPCN] MLPCN Grant: DA030552-01 Assay Submitter (PI): Zhihao Zhuang, University of Delaware 1. Priolo, C., et al. (2006) The isopeptidase USP2a protects human prostate cancer from apoptosis. Cancer Res 66, 8625-8632 2. Popov, N., et al. (2007) The ubiquitin-specific protease USP28 is required for MYC stability. Nat Cell Biol 9, 765-774 3. De Pitta, C., et al. (2005) A leukemia-enriched cDNA microarray platform identifies new transcripts with relevance to the biology of pediatric acute lymphoblastic leukemia. Haematologica 90, 890-898 4. Kovalenko, A., et al. (2003) The tumour suppressor CYLD negatively regulates NF-kappaB signalling by deubiquitination. Nature 424, 801-805 5. Chen, J., et al. (2011) Selective and cell-active inhibitors of the USP1/ UAF1 deubiquitinase complex reverse cisplatin resistance in non-small cell lung cancer cells. Chem Bio 18(11):1390-400.
3 microliters of reagents (buffer in columns 3 and 4 as negative control and 1nM USP1/UAF1 complex in columns 1, 2, and 5-48) are dispensed into Greiner black solid bottom 1536-well assay plates. Compounds are then transferred via Kalypsys pin tool equipped with 1536-pin array (10nl slotted pins, V&P Scientific, San Diego, CA). Following an incubation step of 15 min at room temperature, 1ul of Ub-Rho substrate (150nM final concentration) is added to initiate the reaction. The plates are immediately centrifuged at 1000 rpm for 15 seconds, and subsequently transferred to a ViewLux high-throughput CCD imager (PerkinElmer) wherein kinetic measurements of fluorescence are acquired using 480 nm excitation/540 nm emission filter set (6 reads every 60 seconds, see Table 1). All reagents are diluted in an assay buffer consisting of 50mM HEPES (pH 7.8), 0.5mM EDTA, 0.1 mg/ml BSA, 1mM TCEP, and 0.01% Tween-20.
As to `Fc1cnc(-c2ccccc2C(F)F)nc1NCC1CCN(c2cnccn2)CC1`, the Potency was 2410 nM (active).
On the same count and under the same terms, the result for `Cc1cnc(-c2ccccc2C(C)C)nc1NCc1ccc(-c2ccnc(C(F)(F)F)c2)cc1` reads 383 nM (active); that for `Cc1cnc(-c2ccccc2C(C)C)nc1NCc1ccc(C(N)=O)cc1`, 4290 nM (active).
In the case of `Cc1cnc(-c2ccccc2C(C)C)nc1NCc1ccc(-c2cccc(S(N)(=O)=O)c2)cc1`, the Potency is 215 nM (active).
On the same count and under the same terms, the result for `CC(C)c1ccccc1-c1nc(NCc2ccc(-c3cccnc3)cc2)c2[nH]cnc2n1` reads 121 nM (active); that for `Cc1cnc(-c2ccccc2C(C)(C)C)nc1NCc1ccc(-n2ccnn2)cc1`, 136 nM (active).
For the compound `FC(F)(F)c1ccccc1-c1nc(NCc2ccc(-c3cccnc3)cc2)c2[nH]cnc2n1`, the Potency was 607 nM (active).
Regarding `CC(Nc1nc(-c2ccccc2C(F)(F)F)nc2ccccc12)c1ccc(-c2ccncc2)cc1` (stereo not given), the Potency was 5410 nM (active).
On to `CC(=O)c1ccccc1-c1ncc(C)c(NCc2ccc(-c3cccnc3)cc2)n1`, for which the Potency is 7640 nM (active).
Still for that read-out and setting: next, `Cc1cnc(-c2ccccc2C(C)C)nc1NCc1ccc(-c2ccc(F)nc2)cc1`: 60.7 nM (active); `FC(F)(F)c1ccccc1-c1nc(NCC2CCN(c3cccnc3)CC2)c2ccccc2n1`: 607 nM (active).
For the compound `CCc1ccccc1-c1nc(NCc2ccc(-c3cccnc3)cc2)c2ccccc2n1`, the Potency was 607 nM (active).
For `Cc1cnc(-c2ccccc2C2COC2)nc1NCC1CCN(c2cccnc2)CC1`, the “activity change, negative = inhibition” value is -6.08%.
Take `FC(F)(F)c1cc(-c2ccc(CNc3nc(-c4ccccc4C(F)(F)F)nc4ccsc34)cc2)ccn1`: the Potency is 3410 nM (active).
Same read-out and setting: next, `CC(C)c1ccccc1-c1ncc(N(C)C)c(NCc2ccc(-c3cccnc3)cc2)n1`: 152 nM (active).
Take `FC(F)(F)c1ccccc1-c1nc2c(c(NCc3ccc(-c4cccnc4)cc3)n1)CCC2`: the Potency was 681 nM (active).
Still for that read-out and setting: the result for `Cc1cnc(-c2ccccc2C(C)C)nc1NCc1cccs1` reads 215 nM (active).
With `CC(C)c1ccccc1-c1nc(NCc2ccc(-c3cccnc3)cc2)c2occc2n1`, the Potency was 152 nM (active).
Regarding `CC(C)c1ccccc1-c1nc(NCc2ccc(-c3cccnc3)cc2)c2ccsc2n1`, the Potency is 242 nM (active).
On to `Cc1cnc(-c2ccccc2C(C)C)nc1NCC1CCN(c2cccnc2)C1` (stereo not given), for which the Potency is 429 nM (active).
In the case of `Fc1ccccc1-c1nc(NCc2ccc(-c3cccnc3)cc2)c2ccccc2n1`, the Potency was 3410 nM (active).
With `Cc1cnc(-c2ccccc2N(C)C)nc1NCc1ccc(-c2cccnc2)cc1`, the Potency was 429 nM (active).
With `Cc1ccc(N2CCC(CNc3nc(-c4ccccc4C(C)C)ncc3C)CC2)cn1`, the Potency was 171 nM (active) and 60.7 nM (active).
As for `Cc1cnc(-c2ccccc2C(C)O)nc1NCC1CCN(c2cccnc2)CC1` (stereo not given), the Potency was 2410 nM (active).
As for `CC(C)c1ccccc1-c1nc2c(c(NCc3ccc(-c4cccnc4)cc3)n1)CCNC2`, the Potency was 482 nM (active).
Regarding `c1cncc(-c2ccc(CNc3nc(N4CCOCC4)nc4ccccc34)cc2)c1`, the “activity change, negative = inhibition” value is -18.2%.
Regarding `FC(F)(F)c1ccccc1-c1nc(NCc2ccc(-c3cncnc3)cc2)c2ccccc2n1`, the Potency was 1920 nM (active).
For the compound `FC(F)(F)c1ccccc1-c1nc(NCC#Cc2cccnc2)c2ccccc2n1`, the Potency is 4.82 µM (active) and 7.64 µM (active).
`COc1ccccc1-c1nc(NCc2ccc(-c3cccnc3)cc2)c2ccccc2n1`: the Potency was 681 nM (active).
In the case of `Cc1cnc(-c2ccccc2C(C)C)nc1NC(C)c1ccc(-c2cccnc2)cc1` (stereo not given), the Potency is 136 nM (active).
`Cc1cnc(-c2ccccc2C(C)C)nc1NCC1CCN(c2cnccn2)CC1`: the Potency was 121 nM (active).
With `Nc1nc(NCc2ccc(-c3cccnc3)cc2)c2ccccc2n1`, the “activity change, negative = inhibition” value is -16.9%.
Consider `CC(Nc1nc(-c2ccccc2C(F)(F)F)nc2ccccc12)c1ccc(-c2ccccc2)cc1` (stereo not given), for which the Potency is 4820 nM (active).
Turning to `Cc1cccc(C(CO)Nc2nc(-c3ccccc3C(C)C)ncc2C)c1` (stereo not given), the Potency was 1080 nM (active).
Turning to `CC(C)c1ccccc1-c1nc(NCc2ccc(-c3cccnc3)cc2)c2ccccc2n1`, the Potency is 152 nM (active).
For the compound `Cc1nc(-c2ccccc2C(C)C)nc(NCc2ccc(-c3cccnc3)cc2)c1C`, the Potency is 136 nM (active).
`Cc1cnc(-c2ccccc2C(C)C)nc1NCc1ccc(C2CCCNC2)cc1` (stereo not given): the Potency is 7640 nM (active).
`Cc1cnc(-c2ccccc2C(C)C)nc1NCC1CCN(C2COC2)CC1`: the Potency is 15200 nM (active).
Same read-out and setting: next, `FC(F)(F)c1ccccc1-c1nc(NCc2ccc(C3CCCCC3)cc2)c2ccccc2n1`: 6810 nM (active).
Take `Cc1cnc(-c2ccccc2C(C)C)nc1N(C)Cc1ccc(-c2cccnc2)cc1`: the Potency is 681 nM (active).

Values taken from PubChem BioAssay AID651605 (National Center for Advancing Translational Sciences (NCATS), 2012).
